The supplement of paper PMC12350171
Counter-ions that a name gives are not always drawn.

System: Haemophilus parainfluenzae
Assay: growth AUC normalised to DMSO control (fraction of control); higher = less growth inhibition, active = hit call of the paper
Settings: 20 µM;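 active = AUC significantly below DMSO controls by Student t-fit with adjusted P under 0.01; inactive = not significantly reduced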
In short: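 After two anaerobic passages, pathogens were added at a starting OD578 of 0.01 to pre-reduced mGAM plates holding compound at 20 μM with 1% DMSO; hemin and NAD were supplemented for Haemophilus parainfluenzae. Sealed with breathable membranes, plates were read at OD578 hourly for 24 h, in three biological replicates. The trapezoidal rule, applied up to the exponential-to-stationary transition, gave the growth-curve AUC, which was normalised to DMSO controls on the same plate.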

| SMILES | growth AUC normalised to DMSO control |
| --- | --- |
| CN(C)CCC[C@@]1(c2ccc(F)cc2)OCc2cc(C#N)ccc21 [Escitalopram oxalate] | 1.03 (inactive) |
| CC(Oc1c(Cl)cccc1Cl)C1=NCCN1 (centres undefined) [Lofexidine] | 0.993 (inactive) |
| c1ccc(C2CN3CCSC3=N2)cc1 (centres undefined) [Tetramisole hydrochloride] | 0.997 (inactive) |
| CC(C)(C)NCC(O)c1ccc(O)c(CO)c1 (centres undefined) [Salbutamol] | 0.895 (inactive) |
| CC(=O)N[C@@H](CC(C)C)C(=O)O [N-Acetyl-L-leucine] | 1.02 (inactive) |
| Cc1cc(/C=C/c2ccc3cc(N(C)C)ccc3[n+]2C)c(C)n1-c1ccccc1 [Pyrvinium pamoate] | 1.06 (inactive) |
| NC(=O)N1c2ccccc2CC(=O)c2ccccc21 [Oxcarbazepine] | 0.954 (inactive) |
| CCCCN1CCCCC1C(=O)Nc1c(C)cccc1C (centres undefined) [Bupivacaine hydrochloride] | 0.967 (inactive) |
| CN(C)C(=O)C(CCN1CCC(O)(c2ccc(Cl)cc2)CC1)(c1ccccc1)c1ccccc1 [Loperamide hydrochloride] | 1 (inactive) |
| CN[C@@H]1[C@H](O[C@H]2[C@H](O[C@H]3[C@H](O)[C@@H](O)[C@H](N=C(N)N)[C@@H](O)[C@@H]3N=C(N)N)O[C@@H](C)[C@]2(O)C=O)O[C@@H](CO)[C@H](O)[C@H]1O [Streptomycin sulfate] | 0.633 (active) |
| O=C(c1ccc(F)cc1)C1CCN(CCn2c(=O)[nH]c3ccccc3c2=O)CC1 [Ketanserin tartrate hydrate] | 0.928 (inactive) |
| OCCN1CCN(CCCN2c3ccccc3Sc3ccc(C(F)(F)F)cc32)CC1 [Fluphenazine dihydrochloride] | 0.999 (inactive) |
| CN(C/C=C/c1ccccc1)Cc1cccc2ccccc12 [Naftifine hydrochloride] | 0.977 (inactive) |
| CCN[C@H]1CN(CCCOC)S(=O)(=O)c2sc(S(N)(=O)=O)cc21 [Brinzolamide] | 0.946 (inactive) |
| CCN(CC)C(=O)N1CCN(C)CC1 [Diethylcarbamazine citrate] | 0.978 (inactive) |
| O=C1CC2(CCCC2)CC(=O)N1CCCCN1CCN(c2ncccn2)CC1 [Buspirone hydrochloride] | 1.09 (inactive) |
| CC(C)CC(=O)N[C@H](C(=O)N[C@H](C(=O)N[C@@H](CC(C)C)[C@@H](O)CC(=O)N[C@@H](C)C(=O)N[C@@H](CC(C)C)[C@@H](O)CC(=O)O)C(C)C)C(C)C [Pepstatin A] | 1.07 (inactive) |
| Nc1ccn([C@@H]2O[C@H](CO)[C@@H](O)[C@@H]2O)c(=O)n1 [Cytarabine] | 0.999 (inactive) |
| Clc1cccc(Cl)c1NC1=NCCN1 [Clonidine hydrochloride] | 0.978 (inactive) |
| Cc1cc(C(C)(C)C)c(O)c(C)c1CC1=NCCN1 [Oxymetazoline hydrochloride] | 0.991 (inactive) |

| SMILES | growth AUC normalised to DMSO control |
| --- | --- |
| CC(C)(O)c1ccccc1CC[C@@H](SCC1(CC(=O)O)CC1)c1cccc(/C=C/c2ccc3ccc(Cl)cc3n2)c1 [Montelukast] | 0.964 (inactive) |
| CC(C[N+](C)(C)C)OC(N)=O (centres undefined) [Bethanechol chloride] | 1 (inactive) |
| COC1=CC(=O)C[C@@H](C)[C@]12Oc1c(Cl)c(OC)cc(OC)c1C2=O [Griseofulvin] | 1.02 (inactive) |
| COc1c(N2C[C@@H]3CCCN[C@@H]3C2)c(F)cc2c(=O)c(C(=O)O)cn(C3CC3)c12 [Moxifloxacin] | 0.0254 (active) |
| CC/C(=C(/CC)c1ccc(O)cc1)c1ccc(O)cc1 [Diethylstilbestrol] | 1.01 (inactive) |
| CC1(C)S[C@@H]2[C@H](NC(=O)[C@H](N)c3ccccc3)C(=O)N2[C@H]1C(=O)O [Ampicillin trihydrate] | 0.0576 (active) |
| CN1CCC(=C2c3ccccc3CCc3sccc32)CC1 [Pizotifen malate] | 0.936 (inactive) |
| CCN1CCCC1CNC(=O)c1cc(S(N)(=O)=O)ccc1OC (centres undefined) [Sulpiride] | 1.02 (inactive) |
| CCC(=O)O[C@]1(C(=O)SCF)[C@H](C)C[C@H]2[C@@H]3C[C@H](F)C4=CC(=O)C=C[C@]4(C)[C@@]3(F)[C@@H](O)C[C@@]21C [Fluticasone propionate] | 0.997 (inactive) |
| CC(C(=O)O)c1ccc(C(=O)c2cccs2)cc1 (centres undefined) [Suprofen] | 0.987 (inactive) |
| Cn1c(=O)c2[nH]cnc2n(C)c1=O [Aminophylline] | 1.04 (inactive) |
| CC(C)c1c(C(=O)Nc2ccccc2)c(-c2ccccc2)c(-c2ccc(F)cc2)n1CC[C@@H](O)C[C@@H](O)CC(=O)O [Atorvastatin] | 0.996 (inactive) |
| Cc1cc(C(C)(C)C)cc(C)c1CC1=NCCN1 [Xylometazoline hydrochloride] | 0.996 (inactive) |
| CCc1nn(CCCN2CCN(c3cccc(Cl)c3)CC2)c(=O)n1CCOc1ccccc1 [Nefazodone hydrochloride] | 0.942 (inactive) |
| Clc1cc(Cl)c(OCC#CI)cc1Cl [Haloprogin] | 0.992 (inactive) |
| CC(C)NC(=N)NC(=N)Nc1ccc(Cl)cc1 [Proguanil hydrochloride] | 0.973 (inactive) |
| COC(=O)Nc1nc2cc(Sc3ccccc3)ccc2[nH]1 [Fenbendazole] | 1.04 (inactive) |
| CCOC(=O)C1=C(C)NC(C)=C(C(=O)OC)C1c1cccc(Cl)c1Cl (centres undefined) [Felodipine] | 0.863 (inactive) |
| CCCC1O[C@@H]2C[C@H]3[C@@H]4CCC5=CC(=O)C=C[C@]5(C)[C@H]4[C@@H](O)C[C@]3(C)[C@]2(C(=O)CO)O1 (some centres undefined) [Budesonide] | 0.964 (inactive) |
